Values joined by “and” are separate entries in the source; they are usually repeats but may differ in a detail not shown here. Identical values can stand only once. Inconclusive results are not listed. Entries that show only a call come without a potency. Where a structure was tested more than once in an assay, its records may differ in their call. Active and inactive are the calls of the source. The call rests on the fitted dose curve; in most records, active means well fitted curve in the direction sought with a large enough effect; inconclusive means small, poorly fitted or top-dose-only effect, or another doubt; inactive means no such curve, though single readings can be large; an effect the other way counts as inactive or inconclusive.
Columns and labels:
[1] = target: Glutathione peroxidase 1 (Homo sapiens) (UniProt P07203); experiment: Primary qHTS Assay for Inhibitors of Recombinant Selenoprotein Glutathione Peroxidase 1 (GPX1) (AID 1845191); further: nearly all actives have a fitted effect of over 65% in size
Summary of the method: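 10 nM GPX1 + cpd, 30 min RT; start w/ 1 mM GSH, 0.5 mM cumene hydroperoxide, 0.5 mM NADPH, 100 nM GR, 0.01% BSA; buffer 50 mM Tris-HCl pH 7.5, 2 mM EDTA, 150 mM NaCl; Fl 340/450, 0 & 15 min.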

[2] = target: Phospholipid hydroperoxide glutathione peroxidase GPX4 (Homo sapiens) (UniProt P36969); experiment: Primary qHTS Assay for Inhibitors of Recombinant Selenoprotein Glutathione Peroxidase 4 (GPX4) (AID 1845192); further: nearly all actives have a fitted effect of over 65% in size; further: potency means the concentration at half of the fitted maximal effect
Summary of the method: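 NADPH consumption, followed by fluorescence at 340/450 nm between 0 and 15 min, reports GPX4 activity via coupled glutathione reductase (100 nM). Enzyme 200 nM was pre-exposed to compound 30 min; 0.5 mM cumene hydroperoxide and 1 mM GSH served as substrates.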

[3] = Primary fluorescence-based thiol-reactive (MSTI) qHTS assay for identification of artifact compounds. (AID 1845221); further: nearly all actives have a fitted effect of over 65% in size; further: potency means the concentration at half of the fitted maximal effect
Summary of the method: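 In PBS pH 7.4 with 2% DMSO, each compound met 4 uM MSTI for one hour at ambient temperature, shielded from light, before fluorescence detection.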

[4] = system: Nanoluciferase (engineered Oplophorus gracilirostris luciferase); experiment: Primary Nanoluciferase (NLuc) qHTS assay for identification of artifact compounds. (AID 1845222);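 further: NLuc secreted into diluted conditioned medium of S16 cells; series mostly up to about 54 µM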
Summary of the method: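 NLuc from S16 cell medium (1:55) plus test compounds, 15 min, room temperature. Luminescence after Nano-Glo (1:100) addition, 5 min.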

[5] = Primary redox qHTS assay for identification of artifact compounds. (AID 1845223)
Summary of the method: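 Amplex Red (25 uM) and HRP (250 mU/mL) in HBSS, with compounds for 15 min, then 250 uM DTT for 30 min, room temperature, dark. Fluorescence 525/598 nm read; normalized to DMSO and 10 uM DA3003; Hill fit.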

[6] = Quantitative High-Throughput drug screen in 47 multiple myeloma cell lines against the NCATS MIPE library collection: Delta47_JCRB cell viability assay (AID 1918925; further: nearly all actives have a fitted effect of over 45% in size; further: potency means the concentration at half of the fitted maximal effect)
Summary of the method: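 Relative luminescence from CellTiter-Glo served as the viability signal, referenced to DMSO-treated (100%) and cell-free medium (0%) controls. Treatment lasted 48 hours at 37C with 500 cells per well.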

[7] = target: Luciferin 4-monooxygenase (Photinus pyralis) (UniProt P08659); experiment: Primary firefly luciferase (FLuc) qHTS assay for identification of artifact compounds. (AID 1845220); further: nearly all actives have a fitted effect of over 60% in size
Summary of the method: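 FLuc 10 nM; luciferin 10 uM; ATP 10 uM; Tris-acetate pH 7.6, Mg-acetate 10 mM; 15 min RT preincubation; 5 min reaction; luminescence.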

[8] = Quantitative High-Throughput drug screen in 47 multiple myeloma cell lines against the NCATS MIPE library collection: FR4_PLB cell viability assay (AID 1918924; further: nearly all actives have a fitted effect of over 35% in size; further: potency means the concentration at half of the fitted maximal effect)
Summary of the method: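 Luminescent ATP measurement with CellTiter-Glo gives viability, scaled between DMSO-only wells (100%) and media-only wells (0%). Cells, 500 per well, faced library compounds for 48 hours at 37C.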

Chain of Glutathione peroxidase 1 (Homo sapiens) (P07203 whole entry, looked up): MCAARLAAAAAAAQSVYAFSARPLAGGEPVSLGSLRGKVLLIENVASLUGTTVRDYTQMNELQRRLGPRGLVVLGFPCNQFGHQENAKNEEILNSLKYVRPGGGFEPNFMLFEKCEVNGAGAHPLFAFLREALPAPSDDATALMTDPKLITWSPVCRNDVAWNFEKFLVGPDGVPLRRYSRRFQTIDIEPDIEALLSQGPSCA
Chain of Phospholipid hydroperoxide glutathione peroxidase GPX4 (Homo sapiens) (P36969 whole entry, looked up): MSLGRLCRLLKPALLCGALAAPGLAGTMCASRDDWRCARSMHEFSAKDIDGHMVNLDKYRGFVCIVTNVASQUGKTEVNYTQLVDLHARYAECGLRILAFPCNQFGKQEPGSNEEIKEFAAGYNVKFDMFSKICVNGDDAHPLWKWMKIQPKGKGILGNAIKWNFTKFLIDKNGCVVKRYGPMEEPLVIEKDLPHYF

SMILES: CCc1cccc(CC)c1NC(=O)N1Cc2[nH]nc(NC(=O)c3ccc(N4CCN(C)CC4)cc3)c2C1
- Potency [1]: inactive
- Potency [2]: inactive
- Potency [3]: inactive
- Potency [4]: inactive
- outcome [5]: inactive
- Potency [6]: 5.9 µM (active)

SMILES: COc1cc(Nc2nc3ccccc3nc2NS(=O)(=O)c2ccc(NC(=O)c3ccc(C)c(OC)c3)cc2)cc(OC)c1
- Potency [1]: inactive
- Potency [2]: inactive
- Potency [7]: inactive
- Potency [4]: inactive
- outcome [5]: inactive

SMILES: CC1(C)CC(=O)c2c(C(F)(F)F)nn(-c3ccc(C(N)=O)c(NC4CCC(O)CC4)c3)c2C1 (stereo not given)
- Potency [1]: inactive
- Potency [2]: inactive
- Potency [3]: inactive
- Potency [4]: inactive
- outcome [5]: inactive
- Potency [8]: 0.059 µM (active)

SMILES: CC1CCN(c2cc(N3CCN(C)CC3)ccc2NC(=O)c2cc(C#N)c[nH]2)CC1
- Potency [1]: inactive
- Potency [2]: inactive
- Potency [7]: inactive
- Potency [4]: inactive
- outcome [5]: inactive

SMILES: Cc1csc(-c2nnc(Nc3ccc(Oc4ncccc4-c4ccnc(N)n4)cc3)c3ccccc23)c1
- Potency [1]: inactive
- Potency [2]: inactive
- Potency [3]: inactive
- Potency [4]: inactive
- outcome [5]: inactive
- Potency [8]: 16.6 µM (active)
- Potency [6]: 23.5 µM (active)

SMILES: CN(C)c1nc(Cc2ccc(NC(=O)c3ccc(C(F)(F)F)cc3)cc2)nc(N(C)C)c1CC(=O)O
- Potency [1]: inactive
- Potency [2]: inactive
- Potency [7]: inactive
- Potency [3]: inactive
- Potency [4]: inactive
- Potency [6]: inactive

SMILES: C#CCN(C)CC1=Cc2ccccc2Oc2ccccc21
- Potency [1]: inactive
- Potency [2]: inactive
- Potency [8]: inactive

SMILES: N#Cc1ccc(Oc2ccc3c(c2)COB3O)cc1
- Potency [1]: inactive
- Potency [2]: inactive
- Potency [7]: inactive
- Potency [3]: inactive
- outcome [5]: inactive

SMILES: C[C@@H](N)c1ccc(C(=O)Nc2ccnc3[nH]ccc23)cc1
- Potency [1]: inactive
- Potency [2]: inactive
- Potency [3]: inactive
- Potency [4]: inactive
- outcome [5]: inactive
- Potency [8]: 26.4 µM (active)
- Potency [6]: 26.4 µM (active)

SMILES: CC(C)(C)c1nc(-c2cccc(NS(=O)(=O)c3c(F)cccc3F)c2F)c(-c2ccnc(N)n2)s1
- Potency [1]: inactive
- Potency [2]: inactive and 12.8 µM (active) and 11.2 µM (active)
- Potency [7]: inactive
- Potency [3]: inactive
- Potency [4]: inactive
- Potency [6]: 3.32 µM (active)

SMILES: Cc1cccc2c1CC[C@H](CN1CCC(c3c(Cl)cccc3Cl)CC1)C[C@@H]2O
- Potency [1]: inactive
- Potency [2]: inactive
- Potency [3]: inactive
- Potency [4]: inactive
- outcome [5]: inactive
- Potency [6]: 16.6 µM (active)

SMILES: C=CC(=O)Nc1cccc(Sc2nc(Nc3ccc(N4CCN(C)CC4)cc3)ncc2Cl)c1
- Potency [1]: inactive
- Potency [2]: inactive
- Potency [3]: 3.36 µM (active)
- Potency [4]: inactive
- outcome [5]: inactive

SMILES: CN1C(=O)C[C@H](C(=O)N[C@@H](Cc2cnc[nH]2)C(=O)N2CCC[C@@H]2C(N)=O)NC1=O
- Potency [1]: inactive
- Potency [2]: inactive
- Potency [8]: inactive

From PubChem BioAssay (NCATS)
